This passage reports Potency results from PubChem BioAssay AID493206 (National Center for Advancing Translational Sciences (NCATS), 2011).

Results filed as inconclusive are left out. Activity calls are given as the source filed them. The call rests on the fitted dose curve; in most records, active means well fitted inhibition curve with a large enough effect; inconclusive means small, poorly fitted or top-dose-only effect; inactive means flat fitted curve, though single readings scatter.

The target of the test is Dual specificity tyrosine-phosphorylation-regulated kinase 1A (Homo sapiens) (UniProt Q13627). As to the kind of experiment: Assay for Inhibitors of Dual-Specificity Tyrosine-(Y)-Phosphorylation Regulated Kinase 1A (Kinase-Glo assay): round 2 SAR. The settings on record: recombinant DYRK1A, Kinase-Glo ATP depletion luminescence; series mostly up to 76.9 µM. From the text: NIH Molecular Libraries Probe Production Centers Network [MLPCN] NIH Chemical Genomics Center [NCGC] MLPCN Grant: 1R03MH084827-01 PI Name: Tom Misteli NCGC Assay Overview: The CMGC group of protein kinases which includes CDK-like kinases (Clk) and Dyks are essential kinases found in all eukaryotes. Clks have been implicated to play a role in the regulation of alternative splicing; while Dyrks, in particular over expression of Dyrk1A, has been linked to diseases as Down syndrome (DS; OMIM 190685) and Alzheimer disease (AD; OMIM 104300). Among the members of the CMGC group, the Clks and the Dyrks are very closely related therefore to determine validity and selectivity of an active compound observed in the CLK4 qHTS screen (AID:1770), a bioluminescent counter-screen against Dyrk1A was developed. In addition, potent and selective compounds against Dyrk1A were identified to further assess the role of this enzyme in DS and AD. Dyrk1A (Invitrogen, cat # PV3785) was assayed using ATP and DYRKtide (AnaSpec, cat# 62698) as substrates. Promega Kinase-Glo (cat# V6712) technology was used to detect the residual ATP following kinetic reaction. The Kinase-Glo Plus contains Ultra-Glo [5] luciferase and D-luciferin which generates a bioluminescence signal from the remaining ATP. No enzyme and harmine (Sigma, cat # 286044-1G), a compound shown to inhibit Dyrks were used as a positive control; while DMSO treatment was used as a negative control.
NCGC Assay Protocol Summary: Two uL/well of substrate solution (8uM Dyrktide, 2uM ATP, 25mM Tris-HCl pH 7.5, 10mM MgCl2 , 0.5mM EGTA, 5mM cystein, 0.01% Triton X-100 final concentration) was dispensed into 1536-well assay plates (Greiner, solid white, medium-binding plates) with Aurora Discovery BioRAPTR Flying Reagent Dispenser (FRD, Beckton-Dickenson). Compound solution (23 nL) was transferred to the assay plate using Kalypsys pin tool equipped with a 1536-pin tool. One uL/well enzyme solution (5nM Dyrk1A, 25mM Tris-HCl pH7.5, 10mM MgCl2, 0.5mM EGTA, 5mM cystein, 0.01% Triton X-100 final concentration) was then added using FRD yielding a total kinase reaction volume of 3uL/well. After 2 hours of room temperature incubation, 3uL Kinase-Glo detection reagent was added for a final assay volume of 6uL/well. The plates were spun for 30 seconds (1000 rpm) and incubated at ambient temperature for 2 minutes followed by a luminescence read using Perkin Elmer ViewLux plate reader at 3 seconds exposure time and 2x binning.
A general note: In Kinase-Glo more light means more ATP remaining.
Regarding `COc1cccc(Nc2ncc3ncc(=O)n(C)c3n2)c1`, the Potency was 11.6 µM (active).

In the case of `Cc1cccc(-c2ccc3ncnc(NCc4cccs4)c3c2)c1`, the Potency is 18.4 µM (active).

Regarding `Cc1ccc(CN(C)c2ncnc3ccc(-c4ccc(C(=O)O)o4)cc23)o1`, the Potency was 16.4 µM (active).

`Cc1nc(CCNc2ncnc3ccc(-c4ccc5c(c4)OCO5)cc23)cs1`: the Potency was 0.26 µM (active).

On to `Cc1csc(CNc2ncnc3ccc(-c4cccnc4)cc23)c1`, for which the Potency was 23.2 µM (active).

With `CN(CC(=O)O)c1ncnc2ccc(-c3ccc4c(c3)OCO4)cc12`, the Potency is 8.23 µM (active).

`Fc1cccc(CNc2ncnc3ccc(-c4cccnc4)cc23)c1`: the Potency is 26 µM (active).

Consider `Clc1cccc(-c2ccc3ncnc(NCc4cccnc4)c3c2)c1`, for which the Potency is 18.4 µM (active).

As to `COc1cccc(-c2ccc3ncnc(NCc4ccc5c(c4)OCO5)c3c2)c1`, the Potency was 9.23 µM (active).

`COc1cccc(-c2ccc3ncnc(NCc4cc(C)cs4)c3c2)c1`: the Potency is 5.82 µM (active).

`CN(CC1CCCO1)c1ncnc2ccc(-c3ccc4c(c3)OCO4)cc12` (centres undefined): the Potency was 0.26 µM (active).

Regarding `Clc1ccccc1-c1ccc2ncnc(NCc3ccc4c(c3)OCO4)c2c1`, the Potency entry was “inactive”.

Turning to `C[C@@H](O)c1ccc(-c2ccc3ncnc(NCc4cccs4)c3c2)o1`, the Potency was 23.2 µM (active).

Consider `Cc1csc(CNc2ncnc3ccc(-c4ccc(C(C)O)o4)cc23)n1` (centres undefined), for which the Potency was 26 µM (active).

`CN(CC1CCCCC1)c1ncnc2ccc(-c3ccc4c(c3)OCO4)cc12`: the Potency was 0.26 µM (active).

With `Cc1csc(CNc2ncnc3ccc(-c4ccc5c(c4)OCO5)cc23)n1`, the Potency was 0.207 µM (active).

Turning to `Fc1cccc(CNc2ncnc3ccc(-c4ccoc4)cc23)c1`, the Potency is 0.823 µM (active).

Consider `Clc1cccc(-c2ccc3ncnc(NCc4cccs4)c3c2)c1`, for which the Potency was 13 µM (active).

As to `Cn1ccc2cc(-c3ccc4ncnc(NCc5cccc(F)c5)c4c3)ccc21`, the Potency entry was “inactive”.

Consider `Cc1ccsc1CN(C)c1ncnc2ccc(-c3ccc(COC(=O)N(C)C)o3)cc12`, for which the Potency is 9.23 µM (active).

`Cc1nc(CCN(C)c2ncnc3ccc(-c4ccc5c(c4)OCO5)cc23)cs1`: the Potency is 0.654 µM (active).

`Clc1ccccc1-c1ccc2ncnc(NCc3cccs3)c2c1`: the Potency is 6.54 µM (active).

For `c1cncc(CNc2ncnc3ccc(-c4ccc5c(c4)OCCO5)cc23)c1`, the Potency was 1.16 µM (active).

On to `Cc1cccc(CNc2ncnc3ccc(-c4ccc5c(c4)OCO5)cc23)c1`, for which the Potency is 1.04 µM (active).

On to `Fc1cccc(CNc2ncnc3ccc(-c4ccccc4Cl)cc23)c1`, for which the Potency is 16.4 µM (active).

`Clc1cccc(-c2ccc3ncnc(NCc4ccc5c(c4)OCO5)c3c2)c1`: the Potency result is “inactive”.

Take `c1cncc(CNc2ncnc3ccc(-c4ccc5c(c4)OCO5)cc23)c1`: the Potency is 0.412 µM (active).

For `Cc1cccc(-c2ccc3ncnc(NCc4cccc(F)c4)c3c2)c1`, the Potency was 13 µM (active).

As for `Cc1csc(CNc2ncnc3ccc(-c4ccoc4)cc23)c1`, the Potency was 3.68 µM (active).

Consider `CC(O)c1ccc(-c2ccc3ncnc(N4CCOCC4)c3c2)o1` (centres undefined), for which the Potency was 23.2 µM (active).

With `c1csc(CNc2ncnc3ccc(-c4ccc5c(c4)OCO5)cc23)n1`, the Potency is 0.184 µM (active).

As to `c1csc(CNc2ncnc3ccc(-c4ccc5c(c4)OCO5)cc23)c1`, the Potency is 0.184 µM (active).

`CN(C)CCCNc1ncnc2ccc(-c3ccc4c(c3)OCO4)cc12`: the Potency was 8.23 µM (active).

For the compound `O=C(O)c1ccc(-c2ccc3ncnc(NCc4nccs4)c3c2)o1`, the Potency is 18.4 µM (active).

For the compound `Cc1csc(CNc2ncnc3cc(-c4ccc5c(c4)OCO5)ccc23)n1`, the Potency was 29.2 µM (active).

Take `CCNC(=O)c1ccc(-c2ccc3ncnc(NCc4nccs4)c3c2)o1`: the Potency was 10.4 µM (active).

Regarding `c1cncc(CNc2ncnc3ccc(-c4ccco4)cc23)c1`, the Potency was 26 µM (active).

For `Cn1cncc1CNc1ncnc2ccc(-c3ccc4c(c3)OCO4)cc12`, the Potency is 0.463 µM (active).

`Cc1nc(C(C)N(C)c2ncnc3ccc(-c4ccc5c(c4)OCO5)cc23)cs1` (centres undefined): the Potency is 29.2 µM (active).
